KB-V1 cytotox = kills drug-selected multidrug resistant KB-V1 cells; KB-V1 MDR cells viability, CellTiter-Glo, 72 h; Potency, µM (series often up to 46.1 µM), most hits filed as cytotoxic; 400,000 tested, 3.4% active; AID 1347076; also: nearly all actives have a fitted effect of over 60% in size
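Cells of the MDR subline KB-V1 are plated, dosed with compound at multiple concentrations, and incubated 72 h at 37 degrees C; CellTiter-Glo is then added and luminescence read after 10 min.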
MCF10A rerep = DNA re-replication induction in MCF 10a cells | MCF 10A DNA re-replication, Hoechst nuclear intensity, 48 h | Potency, µM (top dose mostly 46.1 µM), usual class: activators | 350,000 tested, 2.9% active; also: nearly all actives have a fitted effect of over 50% in size
SW480 rereplic = DNA re-replication induction in SW480 cells; SW480 DNA re-replication, Hoechst DNA content imaging, 48 h; Potency, µM (titrated, usually from 46.1 µM), most hits filed as activators; 340,000 tested, 1.8% active; also: nearly all actives have a fitted effect of over 55% in size
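Hoechst fluorescence of nuclei (405 nm excitation, 500-530 nm emission) measured by plate-scanning imager after 48 hr compound exposure at 37 C; re-replication scored as increased number of nuclei with elevated intensity.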
KB-3-1 tox = kills parental KB-3-1 adenocarcinoma cells. KB-3-1 viability, CellTiter-Glo ATP luminescence, 72 h. 400,000 tested, 1.4% active. Potency, µM (top dose mostly 46.1 µM), actives largely listed as cytotoxic; also: nearly all actives have a fitted effect of over 60% in size
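Luminescent ATP read-out (CellTiter-Glo) measures survival of drug-naive KB-3-1 cells after 72 h compound exposure at 37 °C. Titration series was screened from lowest to highest concentration, with DMSO vehicle plates as background controls.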
PINK1 expr mod = changes PINK1 expression. 410,000 tested, 0.2% active. PINK1 immunofluorescence, high-content cytometry, 24 h. Potency, µM (top dose mostly 76.6 µM), hits mostly activators; active = well fitted activation curve with a large enough effect; inconclusive = small, poorly fitted or top-dose-only effect; cell line not stated here; also: nearly all actives have a fitted effect of over 65% in size
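Stable cell line, 250 cells/well, 12 h attachment; compounds pinned at 5 concentrations, 24 h; CCCP control. Fixed with nuclear dye, primary antibodies 12 h at 10 degrees C, secondary plus cell stain; laser-scanning cytometer read.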
A number is an active result; . = inactive; ? = inconclusive; / = not tested or not shown; [ ] = another dose, or the depositor's remark. Rows were chosen to be rich in hits. Some 6.7% of all compounds tested hit in one or more screens of this group. Unless noted, calls follow the shape of the dose curve; as a rule, active = well fitted curve in the direction sought with a large enough effect; inconclusive = small, poorly fitted or top-dose-only effect, or another doubt; inactive = no such curve, though single readings can be large; an effect the other way counts as inactive or inconclusive.

SMILES	KB-V1 cytotox	MCF10A rerep	SW480 rereplic	KB-3-1 tox	PINK1 expr mod
O=C(CSCc1cccc(Br)c1)N/N=C/c1ccc2c(c1)OCO2	.	?	?	18.4µM	.
CCN(CC(=O)Nc1c(F)cccc1F)C(=O)c1ccc(NC(=O)CC2SC(N3CCCC3)=NC2=O)cc1 (configuration not stated)	.	.	.	.	.
Cc1ccc(S(=O)(=O)NC(=O)N2CCCC2)cc1	.	.	.	.	.
COc1ccc(/C=C(/C#N)c2nc(-c3cc4ccccc4oc3=O)cs2)cc1	.	/	/	.	.
CCn1c(SCC(=O)N2CCC(C)CC2)nc2c(c1=O)SC(C)C2 (configuration not stated)	.	.	.	.	.
CCOC(=O)c1cc(CC)sc1NC(=O)c1cc([N+](=O)[O-])ccc1N1CCOCC1	.	?	2.3µM	1µM	.
O=C(CNC(=O)c1ccccc1Br)N/N=C/c1ccccc1O	?	?	?	?	.
O=C(CSc1nc(-c2ccccc2)c(-c2ccccc2)o1)N1CCOCC1	?	16.4µM	.	?	.
Cc1ccc(CNC(=O)C2CCCN(S(=O)(=O)c3ccc(-n4cnnn4)cc3)C2)cc1 (configuration not stated)	.	.	.	.	.
CCN(CC)CCN(Cc1cc2cc3c(cc2[nH]c1=O)OCO3)C(=S)NC	.	.	.	.	.
Cc1cc(C(Br)(Br)Br)nc2ccccc12	.	/	/	.	.
O=C(Nc1ccncc1)c1ccc(NS(=O)(=O)c2cccc(F)c2)cc1	?	?	.	?	.
c1nc(NCc2ccc3c(c2)OCO3)c2cc(-c3ccc4c(c3)OCCO4)ccc2n1	.	9.2µM	.[9.22 µM]	.	?
O=C(N/N=C/c1ccc2c(c1)OCO2)c1ccc(COCC(F)(F)C(F)F)cc1	.	?	6.51µM	8.2µM	.
CC(/C=N/NC(=S)Nc1cccc(S(=O)(=O)N(C)C)c1)c1ccccc1 (configuration not stated)	21µM	.	.	.	.
COc1cc(OC)cc(C(=O)N2CCC(C(=O)c3ccc(F)cc3)CC2)c1	?	.	.	.	.
O=C(CSc1nnc2c(n1)[nH]c1ccccc12)NCc1ccccc1F	.	.	.	.	.
Cc1cc(C(=O)COC(=O)c2n[nH]c3ccccc23)c(C)n1C	.	.	.	.	.
CCCCNC(=O)C1(C)CCN1C(=O)c1ccc(OC)c(C(F)(F)F)c1 (configuration not stated)	.	/	/	.	.
CCOC(=O)C1CCCN(S(=O)(=O)c2ccc(N3CCCCS3(=O)=O)cc2)C1 (configuration not stated)	?	/	/	.	.
O=C(C[C@@H]1C[C@@H]2c3cc(NS(=O)(=O)c4ccc(F)cc4)ccc3O[C@@H]2[C@@H](CO)O1)NC1CCCCC1	.	/	/	.	.
COc1ccc(CNC(=S)N/N=C/c2ccc(O)c(OC)c2)cc1	.	?	.	.	?
c1cnc(N2CCN(c3nc4ccccc4n4cnnc34)CC2)nc1	7.31µM	.	.	?	.
CCN(CC)S(=O)(=O)c1ccc(OC)c(NC(=O)c2cc3c(=O)n4ccccc4nc3s2)c1	.	16µM	.	.	.
CCOC(=O)CSc1nnc(CNC(=O)c2cccc(C)c2)n1C	.	?	.	.	.
SMILES	KB-V1 cytotox	MCF10A rerep	SW480 rereplic	KB-3-1 tox	PINK1 expr mod
O=C(c1[nH]c2ccccc2c1Sc1ccc(Cl)cc1)N1CCCCC1	.	/	/	.	.
Cc1[nH]c2ccccc2c1/C=N/NC(=O)c1ccccc1	.	.	.	.	.
CC(=O)OCCCNc1cc(Sc2ccc(Cl)cc2)c2nonc2c1[N+](=O)[O-]	.	4.6µM	/	.	.
CCOc1ccc2c(c1)C(=O)C(=O)N2CC1COc2ccccc2O1 (configuration not stated)	.	?	8.2µM	13µM	.
COC(=O)c1cccc(NC(=O)CC2C(=O)NCCN2C(=O)Nc2cc(C)cc(C)c2)c1 (configuration not stated)	?	.	.	.	.
CCCC(=O)Nc1cc(Cl)ccc1N1CCN(C(=O)CC)CC1	?	18µM	.	.	/
CC(C)(C)OC(=O)N1CCC(c2c(C(=O)NCCN3CCOCC3)cnn2-c2ccccc2)CC1	?	/	/	.	.
COC(=O)CN1C(=O)Nc2ccc(Br)cc2C1c1ccccc1Cl (configuration not stated)	.	?	.	?	.
Cc1cc(Nc2cccc(Cl)c2)c2ccccc2n1	?	.	.	.	.
Oc1ccccc1Oc1c(F)c(F)nc(N2CCCC2)c1F	.	?	.	.	.
COc1ccc(CNC(=O)C2CCCN(C(=O)N3CCOc4ccccc43)C2)cc1 (configuration not stated)	.	/	/	.	.
COc1cccc(C2c3cc4c(cc3OC(N3CCCC3)C2C)OCO4)c1O (configuration not stated)	8.2µM	?	?	21µM	.
CCN(CC)S(=O)(=O)c1nnc(NC(=O)COc2cccc(C)c2)s1	.	/	/	.	.
COc1cccc(-c2onc3ccc(C4(C)OCCO4)cc23)c1	.	18µM	.	.	.
COc1ccc2cc(C(C)C(=O)N3CCC(C)CC3)ccc2c1 (configuration not stated)	?	?	?	20.6µM	.
O=C1c2ccccc2S(=O)(=O)c2cc(N3CCC4(CC3)OCCO4)ccc21	7.3µM	?	.	.	.
COc1cc(OC)c(NC(=O)c2c(C)nn(-c3ccc(C)cc3)c2-n2cccc2)cc1Cl	?	/	/	23µM	.
CC(=O)N1CCN(c2ccc(NC(=O)c3ccccc3)cc2)CC1	.	.	.[9.22 µM]	.	.
Cc1ccc(Cl)cc1NC(=O)c1ccccc1OCC(=O)Nc1ccc(Cl)cc1	.	9.2µM	.	.	.
CC(C)c1nnc(NC(=O)c2nc(S(=O)(=O)Cc3ccc(F)cc3)ncc2Cl)s1	.	0.73µM	1.3µM	?	.
O=C(N/C(=C/c1ccc([N+](=O)[O-])cc1)C(=O)N1CCOCC1)c1ccco1	.	.	.	.	.
O=c1c(Cl)c(Cl)cnn1Cc1nnc(-c2ccc(Cl)cc2)o1	.	5.8µM	3.66µM	?	.
COc1ccc(OC)c(CN2C(=O)c3ccccc3C2c2nnnn2-c2ccc3c(c2)OCCO3)c1 (configuration not stated)	.	/	/	4.61µM	.
COc1ccc([C@H]2C[C@@H](n3cc(-c4ccc(F)cc4)nn3)[C@H](O)CN2CC2CCCCC2)cc1	20.6µM	/	/	?	.
O=[N+]([O-])c1cccnc1S(=O)(=O)c1ccccc1	?	2.9µM	9.2µM	?	.
COc1ccc(S(=O)(=O)N2CCCCCC2)cc1C(=O)NCCOc1ccc(C)cc1	9.2µM	.	.	.	.

Screens from PubChem BioAssay.
